Data taken from article PMC5540273 (PLoS ONE, 2017).

What was measured:
Conditions in all cases: concentration: 1 μM, replicates: in singlicate; n = 1
[1] = tested on: RPS6KA4(Kin.Dom.1-N-terminal)
[2] = tested on: RPS6KA4(Kin.Dom.2-C-terminal)
[3] = tested on: RPS6KA5(Kin.Dom.1-N-terminal)
[4] = tested on: RPS6KA5(Kin.Dom.2-C-terminal)
[5] = tested on: T1, RSK1(Kin.Dom.1-N-terminal)
T1 construct: gene RPS6KA1

[6] = tested on: T2, RSK1(Kin.Dom.2-C-terminal)
T2 construct: gene RPS6KA1

[7] = tested on: T3, RSK2(Kin.Dom.1-N-terminal)
T3 construct: gene RPS6KA3

[8] = tested on: T4, RSK2(Kin.Dom.2-C-terminal)
T4 construct: gene RPS6KA3

[9] = tested on: T5, RSK3(Kin.Dom.1-N-terminal)
T5 construct: gene RPS6KA2

[10] = tested on: T6, RSK3(Kin.Dom.2-C-terminal)
T6 construct: gene RPS6KA2

[11] = tested on: T7, RSK4(Kin.Dom.1-N-terminal)
T7 construct: gene RPS6KA6

[12] = tested on: T8, RSK4(Kin.Dom.2-C-terminal)
T8 construct: gene RPS6KA6

S6K1 = tested on: S6K1
SBK1 = tested on: SBK1
SGK2 = tested on: SGK2
SGK3 = tested on: SGK3
SGK = tested on: SGK
SIK2 = tested on: SIK2
SIK = tested on: SIK
SLK = tested on: SLK
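Note: KINOMEscan kinase panel screen.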

SMILES	%Inh [1] [%]	%Inh [2] [%]	%Inh [3] [%]	%Inh [4] [%]	%Inh [5] [%]	%Inh [6] [%]	%Inh [7] [%]	%Inh [8] [%]	%Inh [9] [%]	%Inh [10] [%]	%Inh [11] [%]	%Inh [12] [%]	%Inh (S6K1) [%]	%Inh (SBK1) [%]	%Inh (SGK2) [%]	%Inh (SGK3) [%]	%Inh (SGK) [%]	%Inh (SIK2) [%]	%Inh (SIK) [%]	%Inh (SLK) [%]
COc1ccc(Nc2nccc(N3CCC(NC(=O)Nc4cccc(OC)c4)C3)n2)cc1 (stereo not shown) [GSK1379742]	15	0	10	0	0	0	15	1	0	0	0	24	0	0	0	0	3	0	0	17
Cc1ccc(C(=O)Nc2ccc(Nc3ccnc4cc(-c5nccs5)ccc34)cc2O)cc1.Cl [GW494702]	0	0	0	0	0	0	0	30	11	0	0	0	11	6	0	0	11	5	4	30
COc1cc(Nc2nccc(N3CCC(NC(=O)c4cc5ccccc5s4)C3)n2)cc(OC)c1OC (stereo not shown) [GSK1379760]	0	0	5	4	16	46	0	18	0	0	0	11	17	17	0	10	11	15	14	76
Cl.c1ccc(-c2ccc3c(Nc4ccc5[nH]ncc5c4)ccnc3c2)nc1 [GW440137]	0	0	2	34	20	6	0	0	6	0	0	0	0	0	0	21	58	0	0	31
Nc1ncc(-c2cccnc2)c2scc(-c3ccc4c(c3)CCN4C(=O)Cc3ccccc3)c12 [GSK683281]	24	0	21	0	21	1	0	24	14	0	0	26	0	25	0	10	0	4	19	33
CSc1cccc2c(-c3ccncn3)c(-c3ccc(F)cc3)nn12 [GW514786]	28	0	3	7	5	38	0	11	11	0	0	90	0	2	15	0	1	2	2	22
NCCCC(NC(=O)c1cc(Br)c(-c2ccnc3[nH]ccc23)s1)c1ccccc1.O=C(O)C(F)(F)F.O=C(O)C(F)(F)F (stereo not shown) [GSK1287544]	53	1	51	5	0	0	29	0	12	0	8	0	58	44	65	52	54	0	19	14
Nc1n[nH]c2cnc(-c3ccccc3)cc12 [SB-642124]	0	71	12	44	23	0	22	23	18	3	19	15	10	22	31	74	74	2	0	0
Cn1cc(-c2ccc3c(c2)CCN3C(=O)Cc2cccc(F)c2)c2c(N)ncnc21 [GSK2603358]	7	0	35	0	20	3	0	0	20	0	0	43	12	30	18	2	0	0	4	55
O=c1[nH]cc(-c2ccc(N3CCOCC3)cc2)c2sc(-c3cn[nH]c3)cc12 [GSK2276055]	2	0	0	28	29	24	23	7	14	22	0	18	0	0	0	13	0	0	0	0
Cl.Cl.NCC(NCc1ccc(-c2ccnc3[nH]ccc23)s1)c1ccccc1 (stereo not shown) [GSK1321565]	16	57	32	53	25	0	36	0	39	14	55	26	53	57	0	43	55	0	5	74
O=C(Nc1n[nH]c2cc(-c3ccoc3)ccc12)C1CC1 [SB-738481]	0	11	0	0	12	0	1	0	0	2	3	1	36	0	5	28	1	0	0	2
CC(C)c1nc(-c2cccc(NS(=O)(=O)c3c(F)cccc3F)c2F)c(-c2ccnc(Nc3ccc(N4CCOCC4)nc3)n2)s1 [GSK2008607]	0	0	2	0	100	12	41	0	45	0	10	39	82	40	9	28	40	91.3	99.5	97
COc1cccc(C2=C(Nc3ccc(Cl)c(C(=O)O)c3)C(=O)NC2=O)c1 [SB-390769]	17	0	13	0	29	0	100	20	14	0	100	0	2	99.9	19	100	0	0	0	16
Cc1occc1-c1ncc(OC[C@@H](N)Cc2c[nH]c3ccccc23)cc1-c1ccc2[nH]nc(C)c2c1.O=C(O)C(F)(F)F [GSK682037]	8	0	49	0	7	0	79	0	22	0	61	0	56	19	0	20	0	65	54	95.2
Cc1ccc(F)c(C(=O)Nc2cccc(-c3nn4ccccc4c3-c3ccnc(Nc4cccc(F)c4)n3)c2)c1F [GSK361061]	34	0	21	0	65	7	4	0	0	7	0	13	0	100	4	2	11	29	68	94.2
O=C(NC1CCN(c2ccnc(Nc3ccc(F)cc3)n2)C1)c1cc2ccccc2s1 (stereo not shown) [GSK1379716]	17	0	29	0	22	13	4	0	20	4	0	24	0	24	0	0	14	6	11	32
